Bioassay records (PubChem)
Most compounds without a hit are left out; they make up all but 22% or so of the library.
Measles CPE: protection of cells from measles virus. protection (pct of control), % at 4 µM. AID 841. 140,000 compounds, 1.5% hits. Measles virus-infected cells, CPE protection, absorbance; in the data active = protection mostly above about 24%, no sharp cut-off; inactive = mostly below about 26%
CYP2C19 act: cytochrome P450 2C19 (human) activation. P33261. recombinant CYP2C19, luciferin-H EGE luminescence; stronger effect = higher value; 0 = fully inhibited enzyme, 1 = untreated enzyme. activation factor at 5 µM. 96,000 tested, under 10 active;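 active = activation factor of at least 2 at 5 µM in the primary screen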;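 note: 0 = wells with 2.5 mM tranylcypromine and 1 = vehicle-only wells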
CYP2C9 inhib: blocks human cytochrome P450 2C9; P11712; CYP2C9 Supersomes, luciferin-H conversion, luminescence; inhibition, % at 5 µM; 96,000 compounds, 20% hits; AID 777;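 active = blocking of liver enzyme CYP2C9 beyond about 50% at 5 µM, limit read from the data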
Target sequence (P11712 whole entry, looked up): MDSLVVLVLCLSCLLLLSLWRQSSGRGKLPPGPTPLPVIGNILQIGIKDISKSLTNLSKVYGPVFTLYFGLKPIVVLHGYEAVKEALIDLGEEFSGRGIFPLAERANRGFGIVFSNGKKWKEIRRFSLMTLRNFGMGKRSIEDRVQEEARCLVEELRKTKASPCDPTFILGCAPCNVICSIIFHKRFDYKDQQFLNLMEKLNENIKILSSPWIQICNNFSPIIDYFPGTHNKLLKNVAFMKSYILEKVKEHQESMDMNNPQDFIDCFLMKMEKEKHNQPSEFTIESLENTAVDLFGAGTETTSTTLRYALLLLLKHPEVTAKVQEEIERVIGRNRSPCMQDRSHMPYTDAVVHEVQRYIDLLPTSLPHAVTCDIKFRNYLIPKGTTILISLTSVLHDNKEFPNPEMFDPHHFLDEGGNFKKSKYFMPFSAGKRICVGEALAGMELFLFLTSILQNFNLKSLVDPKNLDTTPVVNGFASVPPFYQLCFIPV
CYP2C19 inh: human CYP2C19 inhibition; P33261; CYP2C19 Supersomes, luciferin-H EGE luminescence, 30 min; inhibition, % at 5 µM; 96,000 compounds, 21% hits;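 active = CYP2C19 inhibition above a set limit at 5 µM in the primary screen, cut at about 50% in these data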;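 note: plate controls were negative control wells for no effect and 2.5 mM tranylcypromine positive control for full effect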
CYP2C9 act: activators of human CYP2C9. P11712. recombinant CYP2C9, luciferin-H conversion, luminescence; stronger effect = higher value; factor 1 = untreated enzyme, 0 = blocked. activation factor at 5 µM. 96,000 compounds, 1.4% hits;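 active = activation factor of 2 or more for CYP2C9 at a 5 µM dose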;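 note: 0 = sulfaphenazole-blocked wells and 1 = vehicle-only wells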
Active calls of the source: *.

CCOC(=O)C1=C(C)N=C2SC(C)C(=O)N2C1c1ccc(OC(C)=O)c(OC)c1 (stereo not drawn) was read as Measles CPE 5.
`O=S(=O)(NC1CCCC1)c1ccc(S(=O)(=O)N(Cc2cccs2)CC2CCCO2)cc1` (stereo not drawn) gave Measles CPE 3, CYP2C19 act 0, CYP2C9 inhib 97*, CYP2C19 inh 97* and CYP2C9 act 0.
Screening C=CCNC(=O)c1onc(CSc2cccc(OC)c2)c1C(=O)O returned Measles CPE 21, CYP2C19 act 0.9, CYP2C9 inhib 67*, CYP2C19 inh 6 and CYP2C9 act 0.3.
`NS(=O)(=O)c1cccnc1Nc1ccc(Cl)c(Cl)c1` gave Measles CPE 5, CYP2C19 act 0.5, CYP2C9 inhib 43, CYP2C19 inh 50 and CYP2C9 act 0.6.
For O=C(NCc1cccnc1)c1cc(-c2cccs2)on1 the results were Measles CPE 8, CYP2C19 act 0.8, CYP2C9 inhib 20, CYP2C19 inh 17 and CYP2C9 act 0.8.
Screening CC(C(=O)Nc1nc2ccccc2[nH]1)N1C(=O)C2CC=CCC2C1=O (stereo not drawn) returned Measles CPE 36, CYP2C19 act 0.9, CYP2C9 inhib 34, CYP2C19 inh 14 and CYP2C9 act 0.7.
Screening O=C(COC(=O)C1(c2ccc(F)cc2)CCCC1)N1CCN(C(=O)c2ccco2)CC1 returned Measles CPE 8, CYP2C19 act 0.3, CYP2C9 inhib 82*, CYP2C19 inh 73* and CYP2C9 act 0.2.
Cc1cccc(C(=O)NC(=S)Nc2ccc(S(=O)(=O)N3CCN(C)CC3)cc2)c1 was read as Measles CPE 19, CYP2C19 act 0.2, CYP2C9 inhib 71*, CYP2C19 inh 79* and CYP2C9 act 0.3.
For NC1=NC(=Nc2cccc(Cl)c2)c2ccccc21 the results were Measles CPE 4.
`CCOC(=O)C(=Cc1ccc(OCc2ccc([N+](=O)[O-])cc2)c(OC)c1)C(=O)OCC` gave Measles CPE 3, CYP2C19 act 1, CYP2C9 inhib 53*, CYP2C19 inh -2 and CYP2C9 act 0.5.
CC1Cc2ccccc2N1S(=O)(=O)c1cnc[nH]1 (stereo not drawn) was read as Measles CPE 20, CYP2C19 act 0.1, CYP2C9 inhib 98*, CYP2C19 inh 92* and CYP2C9 act 0.
For COc1ccccc1NC(=O)Cn1nnc(-c2ccccc2NC(=O)c2cccs2)n1 the results were Measles CPE 3, CYP2C19 act 1, CYP2C9 inhib 26, CYP2C19 inh -1 and CYP2C9 act 0.7.
For O=C(CCC(=O)Nc1ccccc1)NNC(=O)c1cccs1 the results were Measles CPE 8, CYP2C19 act 1, CYP2C9 inhib -2, CYP2C19 inh -3 and CYP2C9 act 1.
Screening CC/C(=N\NC(=O)c1cc(C)nc2ccccc12)c1ccc(C)s1 returned Measles CPE 11.
Screening CSc1ccc(C2C(C#N)=C(N)Oc3c2ccc(=O)c2c(C)oc(C)c32)cc1 (stereo not drawn) returned Measles CPE 4, CYP2C19 act 0.8, CYP2C9 inhib 59*, CYP2C19 inh 17 and CYP2C9 act 0.4.
For COc1ccc(C/C(C)=N/NC(=O)c2cccnc2)cc1 the results were Measles CPE 5.
For COCC(=O)N(Cc1cc2cc(OC)ccc2[nH]c1=O)c1ccc(C)cc1 the results were Measles CPE 8, CYP2C19 act 0.6, CYP2C9 inhib 59*, CYP2C19 inh 36 and CYP2C9 act 0.4.
Screening CCC(Sc1ncccc1C(=O)OC(C)C)C(=O)N1CCOCC1 (stereo not drawn) returned Measles CPE 24, CYP2C19 act 0.9, CYP2C9 inhib 21, CYP2C19 inh 6 and CYP2C9 act 0.8.
For O=C(Nc1cccc(-c2cn3cccnc3n2)c1)c1ccc(Br)o1 the results were Measles CPE 7, CYP2C19 act 1, CYP2C9 inhib 58*, CYP2C19 inh -3 and CYP2C9 act 0.4.
`NC(=O)c1sc2nc3c(c(-c4cccs4)c2c1N)CCCCC3` gave Measles CPE 61*, CYP2C19 act 1.1, CYP2C9 inhib -8, CYP2C19 inh -13 and CYP2C9 act 1.1.
`Cc1ccc(S(=O)(=O)N2CCC(=O)N(C(COCc3ccc(C(F)(F)F)cc3)Cc3ccccc3)CC2)cc1` (stereo not drawn) gave Measles CPE 1.
Screening Cn1c(SCc2ccccc2)nnc1-c1c[nH]c2ccccc12 returned Measles CPE 29, CYP2C19 act 0.5, CYP2C9 inhib 44, CYP2C19 inh 49 and CYP2C9 act 0.6.
Screening N#CC1=C2SCN(c3ccccc3)CN2C(=O)CC1c1cccs1 (stereo not drawn) returned Measles CPE 9, CYP2C19 act 0.5, CYP2C9 inhib 83*, CYP2C19 inh 50* and CYP2C9 act 0.2.
For COc1ccc2c(=O)c3c(=O)n(Cc4ccco4)c(C(C)C)nc3oc2c1 the results were Measles CPE 9.
For COc1ccccc1-c1cc(C(=O)Nc2ccc(F)cc2F)no1 the results were Measles CPE 5, CYP2C19 act 0.9, CYP2C9 inhib -49, CYP2C19 inh 14 and CYP2C9 act 1.5.
For COc1ccc(NC(=O)c2cc(C(C)C)on2)c(OC)c1 the results were Measles CPE 18, CYP2C19 act 0.6, CYP2C9 inhib -184, CYP2C19 inh 39 and CYP2C9 act 2.8*.
For O=C(c1cccs1)N(Cc1ccccn1)Cc1ccco1 the results were Measles CPE 3, CYP2C19 act 0.5, CYP2C9 inhib 44, CYP2C19 inh 54* and CYP2C9 act 0.6.
`COc1ccc2nc(NC(=O)CSc3nc4ccccc4o3)sc2c1` gave Measles CPE 9, CYP2C19 act 0.4, CYP2C9 inhib 33, CYP2C19 inh 62* and CYP2C9 act 0.7.
`O=C(NCCN1C(=O)S/C(=C\c2ccccc2)C1=O)c1cc(S(=O)(=O)N2CCOCC2)c(Cl)cc1Cl` gave Measles CPE 1.
Screening CCOc1ccc2[nH]c(=O)c(C(c3nnnn3C3CCCCC3)N3CCN(C)CC3)cc2c1 (stereo not drawn) returned Measles CPE 12, CYP2C19 act 1.1, CYP2C9 inhib -5, CYP2C19 inh -6 and CYP2C9 act 1.1.
Screening COc1ccc(C)cc1-n1c(SCC(=O)Nc2cc(C)on2)nc2sc(C)c(C)c2c1=O returned Measles CPE 18, CYP2C19 act 1, CYP2C9 inhib 10, CYP2C19 inh 4 and CYP2C9 act 0.9.
For Clc1ccc(Cl)c(OCCCCNCc2ccccc2)c1 the results were Measles CPE 5.
Cc1cccc(NC(=O)CN2C(=O)COc3ccc(Cl)cc32)c1C was read as Measles CPE 7, CYP2C19 act 0.1, CYP2C9 inhib 32, CYP2C19 inh 88* and CYP2C9 act 0.7.
Screening CC(C)N(Cc1nnc(-c2ccccc2Cl)o1)C(=O)c1cccc(C#N)c1 returned CYP2C19 act 0.6, CYP2C9 inhib 22, CYP2C19 inh 38 and CYP2C9 act 0.8.
`COc1ccc(S(=O)(=O)N2CCC(C(=O)N3CCc4ccccc4C3)CC2)cc1Cl` gave Measles CPE 17, CYP2C19 act 0.1, CYP2C9 inhib 28, CYP2C19 inh 92* and CYP2C9 act 0.7.
For C=CCOCC(O)CS(=O)(=O)Cc1ccc(Cl)cc1 (stereo not drawn) the results were Measles CPE 2, CYP2C19 act 0.3, CYP2C9 inhib 17, CYP2C19 inh 74* and CYP2C9 act 0.8.
